Compound activity as filed in PubChem BioAssay.
An excerpt weighted towards active compounds, which were near 21% of everything screened.
HCV inh = qHTS Assay for Inhibitors of Hepatitis C Virus (HCV). Huh7.5.1 HCVcc-Cre infection, luciferase reporter, 44 h. Potency, µM (titrated, usually from 41.8 µM), without a hit: at the top dose activity change, negative = inhibition, usual class: inhibitors. 340,000 compounds, 3.4% hits; further: potency means the concentration at half of the fitted maximal effect; on the % scale 0 is the no-effect control and ±100 the full control effect
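Reporter virus HCVcc-Cre (~0.5 moi) infects cells exposed to compound; seeding density 1,000 cells/well with 4 h settling beforehand. Luminescence, 15 sec read, taken 44 h post-infection following a 15 min RT substrate incubation.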
HCMV antiviral = qHTS Assay for inhibitors of the human cytomegalovirus (HCMV) | HFF cells, HCMV-luciferase reporter, 72 h; hits give low values | activity change, negative = inhibition, % at 57.5 µM | 410,000 compounds, 4.5% hits | AID 1259415, 2018; in the data active means activity change below about -60%; inconclusive means no clear call, values can overlap the other calls; inactive means above about -39%; further: on the % scale 0 is the no-effect control and ±100 the full control effect
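Steps: HFFs plated, 16 h 37C; compounds added; HCMV-luciferase added to MOI 1 PFU/cell; 72 h 37C; OneGlo reagent, 5 min room temperature; luminescence read, normalized to controls.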
Pf growth 48h = Primary qHTS for delayed death inhibitors of the malarial parasite plastid, 48 hour incubation; P. falciparum luciferase growth in erythrocytes, 48 h; Potency, µM (top dose mostly 28.7 µM), inactives show at the top dose activity change, negative = inhibition, actives largely listed as inhibitors; 310,000 compounds, 5.9% hits; further: potency means the concentration at half of the fitted maximal effect; on the % scale 0 is the no-effect control and ±100 the full control effect
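Erythrocytes infected with P. falciparum carrying an integrated firefly luciferase reporter (2% hematocrit, 0.1% parasitemia final) were exposed to compounds in RPMI 1640 with 0.5% Albumax at 37 C, 5% CO2. Growth inhibition was scored as reduced luminescence.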
Pf growth 96h = Primary qHTS for delayed death inhibitors of the malarial parasite plastid, 96 hour incubation. P. falciparum luciferase reporter growth, 96 h. Potency, µM (highest dose often 28.7 µM), for the others: at the highest dose activity change, negative = inhibition, most hits filed as inhibitors. 320,000 compounds, 6.9% hits. AID 504834, 2011; further: potency means the concentration at half of the fitted maximal effect; on the % scale 0 is the no-effect control and ±100 the full control effect
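Luminescence readout: decreased luciferase signal marks inhibited growth of reporter-expressing P. falciparum in infected red cells (2% hematocrit, 0.05% parasitemia final), exposed to compound two generations (96 h, 37 C, 5% CO2).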
Shiga toxin inh = A qHTS for Small Molecule Inhibitors of Shiga Toxin; Vero cells, Shiga toxin protein synthesis inhibition reporter; inhibition, % at 38.7 µM; 290,000 compounds, 9.2% hits; AID 2315, 2010; in the data active means inhibition mostly above about 28%, no sharp cut-off; inactive means mostly below about 43%; further: 0% is about no effect
Cycloheximide cs = Cycloheximide Counterscreen for Small Molecule Inhibitors of Shiga Toxin | 300,000 compounds, 12% hits | cell reporter, cycloheximide protein synthesis inhibition counterscreen | AID 2314, 2010 | max response, %; in the data active means max response mostly above about 13%, no sharp cut-off; inactive means mostly below about 14%; further: read at 38.3 µM for the half of the compounds with a filed dose; 0% is about no effect
Active calls of the source: *; i = inactive; u = inconclusive; x = no result given; [ ] = dose if it differs, or a comment. Unless noted, the call rests on the fitted dose curve; in most records, active means well fitted inhibition curve with a large enough effect; inconclusive means small, poorly fitted or top-dose-only effect, or another doubt; inactive means no such curve, though single readings can be large or run the other way.

SMILES | HCV inh | HCMV antiviral | Pf growth 48h | Pf growth 96h | Shiga toxin inh | Cycloheximide cs
COc1ccc(OCC(=O)Nc2nonc2NC(=O)COc2ccc(OC)cc2)cc1 | 20.7% | u | 57.9% | 9.28µM* | 10.4 | 10.1
O=C(COC(=O)c1cc(=O)[nH]c2ccccc12)Nc1nc(-c2ccccc2)cs1 | -10.2% | 75.1 | 46.3% | 57.8% | 0.4 | 12.1
CCc1ccc(OCC(=O)N/N=C(\C)c2ccc(OC(F)F)cc2)cc1 | -18.5% | 22.7 | 18.4% | 1.9% | 31.3 | -1.4
CCOC(=O)C1(Cc2cccc(OC)c2)CCCN(S(=O)(=O)N(C)C)C1 (stereo unspecified) | -2.8% | 9.6 | 0.0% | u | -7.5 | -1.9
Cc1ccccc1-c1nnc(C2CCN(S(=O)(=O)c3ccc(Cl)cc3)CC2)o1 | x | -104.2* | x | x | x | x
CCOC(=O)c1ccc(NC(=O)CN2CCc3ccccc3C2)cc1 | -8.7% | 62.8 | u | x | -7.9 | 5.3
Cc1ccc(OCC(=O)N2CCOCC2)cc1C | 6.2% | -13.7 | 43.0% | 33.1% | 44.3* | 30.8*
COc1cc2c(C#N)c(N3CCN(c4ccccc4OC)CC3)nc(N)c2c(N)n1 | u | -28.3 | 2.08µM* | 8.28µM* | 16.8 | 25.3
COc1cc(OC)cc(-c2nnc(SCC(=O)N3CCC(C)CC3)o2)c1 | x | -13.8 | x | x | x | x
COc1ccc(C(=O)NC(=S)Nc2ccc3[nH]c(=O)[nH]c3c2)c(OC)c1 | 10.7% | -13.8 | 46.7% | 18.1% | 34.8 | 21.2*
Cc1ccccc1CC(=O)N1CCN(S(=O)(=O)c2ccc(Cl)s2)CC1 | -2.8% | -10.2 | x | x | x | x
COc1ccc2nc3sc(C(=O)NCCCN4CCc5ccccc5C4)cc3cc2c1 | 10µM* | 79.4 | u | 35.0% | 37.9 | 27.6*
NS(=O)(=O)c1ccc(NC(=O)Nc2ccccc2)cc1 | -4.7% | 51.5 | 33.9% | 41.3% | 14.3 | 12.9
CC(C)Oc1ccc(S(=O)(=O)N2CCCCC2)cc1NC(=O)C1=COCCO1 | u | -19.7 | u | 8.28µM* | x | x
CCN(CC)c1ccc(NC(=O)Nc2cccc3ccccc23)cc1 | u | x | u | u | 29.5 | 15.4*
Cc1nc2ccccn2c1-c1csc(Nc2ccc(C(=O)O)cc2)n1 | 18.2% | u | u | u | -2.9 | -6.4
CCCCN(C(=O)C1CCC(CNS(=O)(=O)c2cccc3nsnc23)CC1)c1ccccc1 (stereo unspecified) | x | -31.1 | x | x | x | x
O=C(Nc1nnc(-c2ccc(F)cc2)s1)Nc1ccccc1F | 6.3% | 9.8 | -23.8% | 88.0% | -4.4 | -1.7
O=C(Nc1ccc(CN2CCCCC2)cc1)c1c(F)c(F)c(F)c(F)c1F | u | -30.2 | -12.4% | u | -4.2 | -0.3
CN(Cc1ccccc1)C(=O)CCCn1c(=O)c2cccn2c2cccnc21 | -10.5% | -35.5 | u | -17.4% | -4.8 | -1.1
CCOC(=O)Cn1c2c(c(=N)c3ccccc31)CCC2 | -2.0% | 5.2 | u | 0.37µM* | 7.7 | -1.4
CCc1ccc(-n2c(=O)c3c4c(sc3n(CC(=O)NC(C)CC)c2=O)CCCC4)cc1 (stereo unspecified) | x | -2.9 | x | x | x | x
Cc1n[nH]c(=S)n1/N=C/c1ccc(OCc2ccc(Cl)cc2Cl)cc1 | 12.8% | 17.6 | 40.2% | u | 78.7* | 39.2*
O=C(CCl)N1c2ccccc2CCc2ccccc21 | x | -102.0* | 10.4µM* | u | -8.8 | -1.7
CC(=O)N(C)c1ccc(N=NC2C(=O)N(C(N)=S)N=C2C)cc1 (stereo unspecified) | -17.6% | 125.7 | 0.0% | -5.0% | 37.9 | 15.9
SMILES | HCV inh | HCMV antiviral | Pf growth 48h | Pf growth 96h | Shiga toxin inh | Cycloheximide cs
O=C(Nc1cccc(NC(=O)c2cc([N+](=O)[O-])ccc2Cl)n1)c1cc([N+](=O)[O-])ccc1Cl | 1.12µM* | x | x | x | x | x
CCOc1ccc(CCNS(=O)(=O)c2c(C)nc3sc(C)cn3c2=O)cc1OCC | x | 28.0 | x | x | x | x
COC(=O)c1cc2oc3ccccc3c2n1CC(=O)Nc1ccccc1OC | 18.7% | 107.7 | x | u | 20.1 | -0.7
O=C(Cc1ccc(F)cc1)N1CCC(CC2CC(c3ccc(Cl)cc3)=NO2)(C(=O)NCC2CCCCC2)CC1 (stereo unspecified) | 6.0% | -16.2 | u | 4.65µM* | -2.2 | -1.7
COc1cc(O)c(C(CCN2CCCC(C)C2)c2ccc(N(C)C)cc2)c(OC)c1 (stereo unspecified) | u | 17.6 | 0.738µM* | 0.465µM* | 10.6 | -1.6
COc1ccc2nc(N3CCCCC3)c(C#N)cc2c1 | -28.7% | 130.0 | u | 14.1% | 124.0* | 64.1*
CC(C)OC(=O)NC(C)(C)COC(=O)Nc1cccc(Cl)c1 | u | -1.7 | u | -22.7% | -2.2 | 13.6*
CCC(C)C1/C=C\CCCC(=O)N1Cc1ccc(C)cc1 (stereo unspecified) | x | x | x | x | i | -1.4
COc1ccc(OC)c(CCNC(=O)c2ccc3c(c2)N(Cc2ccccc2)CCS3)c1 | u | -34.1 | u | 13.1µM* | 10.8 | 5.5
CCc1ccccc1NC(=O)Cn1c(=O)n(Cc2ccc(OC)cc2)c(=O)c2oc3ccccc3c21 | x | -4.5 | x | x | x | x
COc1ccccc1Cn1c(=S)[nH]c2cc(C(=O)NCc3cccnc3)ccc2c1=O | u | -23.9 | u | 8.28µM* | -11.2 | 5.9
CC(CCc1ccccc1)NC(=O)c1ccc(F)cc1 (stereo unspecified) | 7.2% | -6.4 | -17.9% | u | -11.7 | -2.2
CC(C)Oc1ccc(C2CC(=O)NC2=O)cc1 (stereo unspecified) | 24.9% | 40.9 | 23.9% | 4.15µM* | -10.8 | 12.4
O=C(CN1CCCC1)Nc1ccc(Br)cc1[N+](=O)[O-] | -21.7% | -18.6 | 41.3% | u | x | 27.3*
Nn1c(Nc2ccccc2)nc2sc3c(c2c1=O)CCCC3 | u | -8.3 | 8.8% | 4.7% | 42.9 | 20.7*
CC1CCN(CCCNC(=O)c2ccc3c(=O)n(Cc4ccc(Cl)cc4)c(=S)[nH]c3c2)CC1 | u | -27.3 | 13.1µM* | 32.7%[5.75 µM] | -13.4 | 2.4
Cc1ccc(NC(=O)CN2CCCC2)cc1Br | -21.6% | 9.5 | 21.6% | u | 5.7 | 7.1
CCN(CC)S(=O)(=O)c1cc(NC(=O)C(C)Nc2ccccc2N2CCOCC2)ccc1C (stereo unspecified) | u | -32.6 | u | 7.38µM* | 35.9 | 3.5
CCN(CC)S(=O)(=O)c1cc(NC(=O)C2Cc3ccccc3C(=O)O2)ccc1C (stereo unspecified) | u | -19.9 | -5.9% | 51.5% | 56.1* | 26.5*
O=C(O)c1cccc([N+](=O)[O-])c1C(=O)Nc1cccc2ccccc12 | 12.3% | -0.4 | -6.7% | 53.5% | x | 19.5*
CC(=O)c1sc(NC(=O)c2ccc3c(c2)OCO3)nc1C | -17.9% | 104.0 | 165.1% | u | 81.6* | 42.7*
Cc1ccc(CC2C(=O)N(c3cc(C)ccc3C)C(=O)C2C)cc1 (stereo unspecified) | -5.1% | -2.2 | 38.6% | u | -5.0 | -2.2
CCOC(=O)N1CCN(c2c(NCCc3ccccc3)c(=O)c2=O)CC1 | 11.7% | 10.2 | x | u | -4.8 | -4.9
